Compound activity deposited in PubChem BioAssay by several laboratories.
CYP2C9 inhib = inhibitors of human CYP2C9; CYP2C9 Supersomes, luciferin-H conversion, luminescence; inhibition, % at 5 µM; 96,000 tested, 20% active;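 active means blocking of liver enzyme CYP2C9 beyond about 50% at 5 µM, limit read from the data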
sEH act = increases human soluble epoxide hydrolase activity. 91,000 tested, 0.04% active. AID 717. P34913. activation, % at 2 µM. purified human sEH enzymatic activity, activator screen; in the data active means activation above about 37%
Target sequence (P34913 whole entry, looked up): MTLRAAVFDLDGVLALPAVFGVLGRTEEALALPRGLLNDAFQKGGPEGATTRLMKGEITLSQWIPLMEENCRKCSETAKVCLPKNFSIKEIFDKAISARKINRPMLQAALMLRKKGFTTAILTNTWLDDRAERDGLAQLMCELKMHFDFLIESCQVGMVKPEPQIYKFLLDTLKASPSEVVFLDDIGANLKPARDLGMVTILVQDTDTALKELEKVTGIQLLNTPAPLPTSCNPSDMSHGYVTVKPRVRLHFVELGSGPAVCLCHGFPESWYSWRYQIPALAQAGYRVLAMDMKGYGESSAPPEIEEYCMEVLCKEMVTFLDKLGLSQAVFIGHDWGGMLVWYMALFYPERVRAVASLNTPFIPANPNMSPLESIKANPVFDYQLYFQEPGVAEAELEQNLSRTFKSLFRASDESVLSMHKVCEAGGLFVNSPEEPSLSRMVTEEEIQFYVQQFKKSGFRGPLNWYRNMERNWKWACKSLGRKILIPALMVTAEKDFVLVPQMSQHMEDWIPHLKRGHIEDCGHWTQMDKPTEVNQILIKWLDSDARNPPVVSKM
CYP2C19 activ = activators of human cytochrome P450 2C19 | P33261 | 96,000 tested, under 10 active | recombinant CYP2C19, luciferin-H EGE luminescence; hits give high values; 0 = fully inhibited enzyme, 1 = untreated enzyme | activation factor at 5 µM;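 active means activation factor of at least 2 at 5 µM in the primary screen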;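 further: 0 = wells with 2.5 mM tranylcypromine and 1 = vehicle-only wells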
sEH inh = blocks human soluble epoxide hydrolase activity; inhibition, % at 2 µM; recombinant human sEH enzymatic activity assay; AID 707; P34913; 91,000 tested, 0.34% active; in the data active means inhibition above about 80%
CYP2C19 inhib = human CYP2C19 inhibition. 96,000 tested, 21% active. CYP2C19 Supersomes, luciferin-H EGE luminescence, 30 min. inhibition, % at 5 µM;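 active means CYP2C19 inhibition above a set limit at 5 µM in the primary screen, cut at about 50% in these data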;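 further: plate controls were negative control wells for no effect and 2.5 mM tranylcypromine positive control for full effect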
CYP2C9 activ = increases human cytochrome P450 2C9 activity | P11712 | recombinant CYP2C9, luciferin-H conversion, luminescence; hits give high values; factor 1 = untreated enzyme, 0 = blocked | 96,000 tested, 1.4% active | AID 1024 | activation factor at 5 µM;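 active means activation factor of 2 or more for CYP2C9 at a 5 µM dose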;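 further: 0 = sulfaphenazole-blocked wells and 1 = vehicle-only wells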
* = called active by the depositor; ! = not confirmed by another sample. A selection: hits, their analogues and other compounds. The true share with any hit is near 27%.

Screening O=S(=O)(c1ccc2c(c1)OCCO2)N1CCC(c2nc3ccccc3s2)CC1 returned CYP2C9 inhib -31.3, sEH act -9.8, CYP2C19 activ 0.9, sEH inh 10.1, CYP2C19 inhib 8.0 and CYP2C9 activ 1.3.
C=CCn1c(SCC(=O)O)nnc1-c1ccc(C(C)(C)C)cc1 was read as CYP2C9 inhib -4.9, sEH act -21.7, CYP2C19 activ 1.1, sEH inh 19.4, CYP2C19 inhib -6.0 and CYP2C9 activ 1.
For COC(=O)c1ccc(CSc2nc3c(c(=O)n2-c2ccc(C)cc2)SCC3)o1 the results were CYP2C9 inhib 93.2*, CYP2C19 activ 0.4, CYP2C19 inhib 64.6* and CYP2C9 activ 0.1.
COc1cc(S(=O)(=O)NC2CCCC2)ccc1F was read as CYP2C9 inhib -70.7, sEH act 15.8, CYP2C19 activ 0.1, sEH inh -18.5, CYP2C19 inhib 89.7* and CYP2C9 activ 1.7.
C=CCNC(=O)CC(=O)N/N=C/c1ccccc1F was read as CYP2C9 inhib 88.9*, sEH act 8.1, CYP2C19 activ 0.8, sEH inh -7.3, CYP2C19 inhib 24.6 and CYP2C9 activ 0.1.
For CCOC(=O)c1sc(NC(=O)C2CC=CCC2C(=O)O)nc1C (stereo unspecified) the results were CYP2C9 inhib 7.3, sEH act 4.7, CYP2C19 activ 1.2, sEH inh -5.4, CYP2C19 inhib -22.6 and CYP2C9 activ 0.9.
Screening Nc1nonc1-c1noc(-c2ccccc2Br)n1 returned CYP2C9 inhib -0.5, sEH act 8.5, CYP2C19 activ 0.3, sEH inh -5.0, CYP2C19 inhib 66.9* and CYP2C9 activ 1.
`COc1ccccc1NC(=O)NCCN1C(=O)C2C3C=CC(C3)C2C1=O` (stereo unspecified) gave CYP2C9 inhib 2.9, CYP2C19 activ 0.3, CYP2C19 inhib 66.1* and CYP2C9 activ 1.
CO/N=C(\CS(=O)(=O)Cc1ccc(OC)cc1)c1ccc(Cl)cc1 was read as CYP2C9 inhib 6.7, sEH act 17.0, CYP2C19 activ 0.6, sEH inh -18.2, CYP2C19 inhib 37.4 and CYP2C9 activ 0.9.
Screening Cc1ccccc1NC(=O)C(C)O/N=C/c1cccc([N+](=O)[O-])c1 (stereo unspecified) returned CYP2C9 inhib 93.3*, sEH act 0.9, CYP2C19 activ 0, sEH inh -1.8, CYP2C19 inhib 95.3* and CYP2C9 activ 0.1.
CCc1nn(CC(=O)N2CCN(Cc3ccc4c(c3)OCO4)CC2)c(=O)c2cc3occc3n12 was read as sEH act 13.1 and sEH inh -13.9.
Screening Cc1c(C)n(C(=O)CSc2ncn[nH]2)c2ccccc12 returned CYP2C9 inhib -23.6, sEH act 6.8, CYP2C19 activ 0.4, sEH inh -6.1, CYP2C19 inhib 59.4* and CYP2C9 activ 1.2.
`CCOC(=O)N1CCN(CCC(=O)Nc2cccc(Br)c2)CC1` gave CYP2C9 inhib 58.3*!, sEH act -3.0, CYP2C19 activ 0.3, sEH inh 2.6, CYP2C19 inhib 65.4*! and CYP2C9 activ 0.4.
`O=C(Nc1cccnc1Cl)c1ccc(S(=O)(=O)N2CCCCCC2)cc1` gave CYP2C9 inhib 26.8, sEH act -17.2, CYP2C19 activ 1.1, sEH inh 18.7, CYP2C19 inhib -8.4 and CYP2C9 activ 0.7.
Cc1cccc(NC(=O)CN2C(=O)N/C(=C/c3cc(C)n(C(C)C)c3C)C2=O)c1 was read as CYP2C9 inhib 71.0*, sEH act -9.0, CYP2C19 activ 0.6, sEH inh 10.4, CYP2C19 inhib 39.3 and CYP2C9 activ 0.3.
Screening O=C(NCc1cccs1)c1ccncc1 returned CYP2C9 inhib 26.8, sEH act 7.1, CYP2C19 activ 0.8, sEH inh -7.0, CYP2C19 inhib 22.7 and CYP2C9 activ 0.7.
CCN(CC)C(=O)N1CCN(S(=O)(=O)c2ccc(C)cc2)CC1 was read as CYP2C9 inhib -37.8, sEH act -1.1, CYP2C19 activ 0.7, sEH inh -0.8, CYP2C19 inhib 30.1 and CYP2C9 activ 1.4.
CCOC(=O)CC(=O)CSc1ccc2nnc(-c3cccc(F)c3)n2n1 was read as CYP2C9 inhib 49.5, sEH act -2.6, CYP2C19 activ 1, sEH inh 3.2, CYP2C19 inhib -2.2 and CYP2C9 activ 0.5.
`NC(=O)N1CC(O)CC1C(=O)Nc1ccc(Cl)c(Cl)c1` (stereo unspecified) gave sEH act 0.1 and sEH inh -1.9.
Cc1cc(C(=O)OCc2nnc(-c3ccccc3)o2)c(C)n1-c1ccccc1 was read as CYP2C9 inhib 64.0*, CYP2C19 activ 0.5, CYP2C19 inhib 45.6 and CYP2C9 activ 0.4.
Cc1ccc(C(=O)Cn2nnc3ccccc32)cc1 was read as CYP2C9 inhib 18.8, sEH act -7.0, CYP2C19 activ 0.7, sEH inh 9.7, CYP2C19 inhib 34.8 and CYP2C9 activ 0.8.
Screening Brc1ccc2c(c1)CNc1c(ncnc1N1CCOCC1)O2 returned CYP2C9 inhib 58.4*, CYP2C19 activ 0, CYP2C19 inhib 98.2* and CYP2C9 activ 0.4.
`Cc1cc(C)c(S(=O)(=O)c2ccccc2)c(Cl)n1` gave CYP2C9 inhib -222.1, sEH act 4.7, CYP2C19 activ 0.3, sEH inh -2.3, CYP2C19 inhib 68.8* and CYP2C9 activ 3.2*.
COc1ccccc1CN(Cc1ccco1)S(=O)(=O)c1ccc(-n2cnnn2)c(OC)c1 was read as CYP2C9 inhib 84.7*, sEH act -7.2, CYP2C19 activ 0.3, sEH inh 5.4, CYP2C19 inhib 66.7* and CYP2C9 activ 0.2.
Screening Cc1sc(NC(=O)c2ccco2)c(C(c2cccnc2)N2CCC(C)CC2)c1C (stereo unspecified) returned CYP2C9 inhib 76.3*, sEH act 1.1, CYP2C19 activ 0.1, sEH inh -1.3, CYP2C19 inhib 88.3* and CYP2C9 activ 0.2.
Screening Cc1nn(Cc2ccc([N+](=O)[O-])cc2)c(=O)n1-c1c(F)cccc1F returned CYP2C9 inhib 4.9, sEH act 15.3, CYP2C19 activ 0.4, sEH inh -12.6, CYP2C19 inhib 58.8* and CYP2C9 activ 1.
Screening O=C(NCC1CCCO1)c1onc(CSc2cccc(Cl)c2)c1C(=O)O (stereo unspecified) returned CYP2C9 inhib 54.7*, sEH act 13.5, CYP2C19 activ 0.7, sEH inh -7.1, CYP2C19 inhib 28.0 and CYP2C9 activ 0.5.
`Cc1ccc(NC(=O)CSCc2c(C)noc2C)cc1C` gave CYP2C9 inhib 48.1, sEH act -22.2, CYP2C19 activ 0.1, sEH inh 22.6, CYP2C19 inhib 93.7* and CYP2C9 activ 0.5.
Screening Cc1nc2ncnn2c(N2CCC(C(=O)NCC3CCCO3)CC2)c1Cc1ccccc1 (stereo unspecified) returned sEH act -0.2 and sEH inh 3.1.
